# According to ChEMBL document CHEMBL1961873, “Compounds: GSK PKIS; Assays: Nanosyn kinase panel” (2012):
# What was measured:
# [1] = target: Fibroblast growth factor receptor 4 (Homo sapiens) (UniProt P22455); conditions: at 1 µM;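 further: reported figure is the averaged percent inhibition of FGFR4, from the GSK PKIS kinase screening panel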
# [2] = target: Tyrosine-protein kinase Fgr (Homo sapiens) (UniProt P09769); conditions: at 0.1 µM
# [3] = target: Tyrosine-protein kinase Fgr (Homo sapiens) (UniProt P09769); conditions: at 1 µM
# [4] = target: Vascular endothelial growth factor receptor 1 (Homo sapiens) (UniProt P17948); conditions: at 0.1 µM
# [5] = target: Vascular endothelial growth factor receptor 1 (Homo sapiens) (UniProt P17948); conditions: at 1 µM
# [6] = target: Receptor-type tyrosine-protein kinase FLT3 (Homo sapiens) (UniProt P36888); conditions: at 0.1 µM
# [7] = target: Receptor-type tyrosine-protein kinase FLT3 (Homo sapiens) (UniProt P36888); conditions: at 1 µM
# [8] = test system: T1, Receptor-type tyrosine-protein kinase FLT3 (Homo sapiens), P36888 [D835Y]; conditions: at 0.1 µM
# T1 sequence (whole entry): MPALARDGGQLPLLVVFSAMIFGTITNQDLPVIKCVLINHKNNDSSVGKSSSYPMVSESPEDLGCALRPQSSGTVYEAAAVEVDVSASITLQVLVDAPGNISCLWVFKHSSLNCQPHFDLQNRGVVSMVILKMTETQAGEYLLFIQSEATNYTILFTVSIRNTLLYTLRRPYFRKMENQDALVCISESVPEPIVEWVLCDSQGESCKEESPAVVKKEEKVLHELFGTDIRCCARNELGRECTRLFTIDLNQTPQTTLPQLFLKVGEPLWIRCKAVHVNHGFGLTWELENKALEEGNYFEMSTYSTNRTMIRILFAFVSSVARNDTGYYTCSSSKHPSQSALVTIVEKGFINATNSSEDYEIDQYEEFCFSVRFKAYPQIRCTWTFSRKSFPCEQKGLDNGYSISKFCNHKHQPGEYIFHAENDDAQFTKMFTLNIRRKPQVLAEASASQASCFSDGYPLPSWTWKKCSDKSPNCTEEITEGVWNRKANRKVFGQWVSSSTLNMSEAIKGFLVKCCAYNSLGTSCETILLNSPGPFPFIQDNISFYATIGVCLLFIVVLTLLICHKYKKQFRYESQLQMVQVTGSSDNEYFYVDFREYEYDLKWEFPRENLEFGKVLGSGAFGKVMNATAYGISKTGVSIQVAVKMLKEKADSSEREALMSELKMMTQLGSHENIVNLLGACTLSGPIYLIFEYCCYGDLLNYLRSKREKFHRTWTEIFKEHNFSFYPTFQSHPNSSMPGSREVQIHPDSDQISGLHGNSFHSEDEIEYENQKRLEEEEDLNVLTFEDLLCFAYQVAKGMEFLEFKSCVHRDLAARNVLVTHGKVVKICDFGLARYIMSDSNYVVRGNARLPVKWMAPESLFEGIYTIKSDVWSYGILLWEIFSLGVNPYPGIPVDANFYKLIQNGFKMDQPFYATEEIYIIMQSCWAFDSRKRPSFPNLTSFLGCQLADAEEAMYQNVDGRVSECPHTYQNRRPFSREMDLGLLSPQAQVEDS
# [9] = target: Non-receptor tyrosine-protein kinase TYK2 (Homo sapiens) (UniProt P29597); conditions: at 1 µM;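 further: values are mean percent inhibition of TYK2 kinase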
# Sequence of Non-receptor tyrosine-protein kinase TYK2 (Homo sapiens) (P29597 whole entry): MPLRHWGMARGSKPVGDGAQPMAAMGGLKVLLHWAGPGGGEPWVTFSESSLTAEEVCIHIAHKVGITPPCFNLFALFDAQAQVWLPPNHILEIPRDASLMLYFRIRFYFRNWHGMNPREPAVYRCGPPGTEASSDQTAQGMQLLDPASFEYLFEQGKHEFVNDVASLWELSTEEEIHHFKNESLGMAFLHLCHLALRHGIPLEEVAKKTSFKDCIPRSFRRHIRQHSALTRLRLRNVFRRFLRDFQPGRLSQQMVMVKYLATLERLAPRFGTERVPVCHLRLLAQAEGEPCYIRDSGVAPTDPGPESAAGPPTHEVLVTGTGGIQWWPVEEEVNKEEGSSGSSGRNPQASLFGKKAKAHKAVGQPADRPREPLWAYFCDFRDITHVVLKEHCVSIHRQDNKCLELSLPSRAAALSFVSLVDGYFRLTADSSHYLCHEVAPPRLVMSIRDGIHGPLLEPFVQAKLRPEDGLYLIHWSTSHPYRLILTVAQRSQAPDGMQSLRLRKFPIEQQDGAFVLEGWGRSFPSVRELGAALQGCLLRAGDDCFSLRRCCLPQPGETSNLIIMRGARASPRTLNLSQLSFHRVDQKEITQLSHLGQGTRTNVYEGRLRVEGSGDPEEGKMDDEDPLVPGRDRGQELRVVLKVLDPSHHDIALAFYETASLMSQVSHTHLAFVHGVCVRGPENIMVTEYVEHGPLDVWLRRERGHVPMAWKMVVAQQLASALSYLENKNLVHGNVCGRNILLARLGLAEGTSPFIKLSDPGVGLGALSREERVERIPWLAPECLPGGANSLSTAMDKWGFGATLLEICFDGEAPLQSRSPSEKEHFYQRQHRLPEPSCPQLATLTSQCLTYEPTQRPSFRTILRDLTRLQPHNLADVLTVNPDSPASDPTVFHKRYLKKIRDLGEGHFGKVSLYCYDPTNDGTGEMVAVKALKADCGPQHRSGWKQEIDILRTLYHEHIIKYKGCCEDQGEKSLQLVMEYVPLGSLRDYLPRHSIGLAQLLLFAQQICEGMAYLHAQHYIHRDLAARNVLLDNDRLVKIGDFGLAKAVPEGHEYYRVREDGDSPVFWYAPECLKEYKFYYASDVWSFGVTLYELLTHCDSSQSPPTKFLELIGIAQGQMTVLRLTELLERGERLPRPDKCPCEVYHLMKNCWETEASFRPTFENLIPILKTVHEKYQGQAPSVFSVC
# [10] = target: T2, Tyrosine-protein kinase receptor TYRO3 (Homo sapiens) (UniProt Q06418); conditions: at 0.1 µM
# T2 sequence (whole entry): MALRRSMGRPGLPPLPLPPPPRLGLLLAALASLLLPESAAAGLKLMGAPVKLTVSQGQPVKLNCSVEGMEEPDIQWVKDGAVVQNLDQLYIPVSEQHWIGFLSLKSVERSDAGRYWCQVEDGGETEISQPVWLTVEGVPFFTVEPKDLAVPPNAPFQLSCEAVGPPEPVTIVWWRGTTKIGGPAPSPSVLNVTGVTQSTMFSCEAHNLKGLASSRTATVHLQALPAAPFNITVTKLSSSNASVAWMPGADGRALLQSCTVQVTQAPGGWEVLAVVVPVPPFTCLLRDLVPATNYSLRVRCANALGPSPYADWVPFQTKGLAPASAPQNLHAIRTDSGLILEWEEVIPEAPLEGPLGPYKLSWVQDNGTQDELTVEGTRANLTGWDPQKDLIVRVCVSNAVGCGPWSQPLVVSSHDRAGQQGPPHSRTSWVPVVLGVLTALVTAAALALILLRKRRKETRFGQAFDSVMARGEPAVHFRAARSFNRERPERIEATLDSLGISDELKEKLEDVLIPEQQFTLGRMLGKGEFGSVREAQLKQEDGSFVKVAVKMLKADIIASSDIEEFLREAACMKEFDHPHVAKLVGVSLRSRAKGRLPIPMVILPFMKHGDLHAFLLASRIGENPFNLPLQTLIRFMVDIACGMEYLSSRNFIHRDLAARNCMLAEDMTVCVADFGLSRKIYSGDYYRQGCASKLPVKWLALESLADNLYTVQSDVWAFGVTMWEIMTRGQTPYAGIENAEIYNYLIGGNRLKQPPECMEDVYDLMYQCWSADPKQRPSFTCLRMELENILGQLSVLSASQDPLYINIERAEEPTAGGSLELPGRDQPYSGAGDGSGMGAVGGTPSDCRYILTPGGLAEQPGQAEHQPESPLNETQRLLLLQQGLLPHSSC
# [11] = target: T2, Tyrosine-protein kinase receptor TYRO3 (Homo sapiens); conditions: at 1 µM
# [12] = target: Tyrosine-protein kinase Yes (Homo sapiens) (UniProt P07947); conditions: at 0.1 µM
# Sequence of Tyrosine-protein kinase Yes (Homo sapiens) (P07947 2-543 limits assumed): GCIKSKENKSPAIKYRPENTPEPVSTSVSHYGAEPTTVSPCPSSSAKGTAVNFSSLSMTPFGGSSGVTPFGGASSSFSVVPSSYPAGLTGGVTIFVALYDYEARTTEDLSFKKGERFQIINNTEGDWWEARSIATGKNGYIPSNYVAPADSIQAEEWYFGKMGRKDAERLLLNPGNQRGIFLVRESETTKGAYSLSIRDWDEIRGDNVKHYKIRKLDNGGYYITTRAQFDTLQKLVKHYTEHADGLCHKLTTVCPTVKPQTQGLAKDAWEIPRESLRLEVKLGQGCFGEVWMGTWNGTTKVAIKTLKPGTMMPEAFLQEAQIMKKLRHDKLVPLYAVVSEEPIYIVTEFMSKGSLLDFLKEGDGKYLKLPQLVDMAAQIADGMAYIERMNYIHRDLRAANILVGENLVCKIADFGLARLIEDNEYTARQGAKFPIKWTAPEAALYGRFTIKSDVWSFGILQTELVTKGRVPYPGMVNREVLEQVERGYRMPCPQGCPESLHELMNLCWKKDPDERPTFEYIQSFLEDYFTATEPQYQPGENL
# [13] = target: Tyrosine-protein kinase Yes (Homo sapiens) (UniProt P07947); conditions: at 1 µM
# [14] = target: T3, Tyrosine-protein kinase ZAP-70 (Homo sapiens) (UniProt P43403); conditions: at 0.1 µM
# T3 sequence (whole entry): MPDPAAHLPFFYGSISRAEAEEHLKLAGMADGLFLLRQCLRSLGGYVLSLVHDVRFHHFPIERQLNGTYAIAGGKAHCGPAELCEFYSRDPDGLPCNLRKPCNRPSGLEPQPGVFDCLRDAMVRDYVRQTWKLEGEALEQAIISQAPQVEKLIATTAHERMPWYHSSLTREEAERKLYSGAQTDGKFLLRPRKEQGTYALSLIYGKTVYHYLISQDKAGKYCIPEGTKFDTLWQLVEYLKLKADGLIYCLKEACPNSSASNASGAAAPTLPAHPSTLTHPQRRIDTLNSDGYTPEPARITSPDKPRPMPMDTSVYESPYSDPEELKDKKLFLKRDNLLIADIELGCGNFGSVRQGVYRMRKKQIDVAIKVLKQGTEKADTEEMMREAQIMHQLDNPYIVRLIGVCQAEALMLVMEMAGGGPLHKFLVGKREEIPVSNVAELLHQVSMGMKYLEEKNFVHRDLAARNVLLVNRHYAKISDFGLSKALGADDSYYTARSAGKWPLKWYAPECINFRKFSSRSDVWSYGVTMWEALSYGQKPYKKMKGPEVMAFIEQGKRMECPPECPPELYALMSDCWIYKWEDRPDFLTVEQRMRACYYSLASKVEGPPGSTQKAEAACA
# [15] = target: T3, Tyrosine-protein kinase ZAP-70 (Homo sapiens); conditions: at 1 µM
# [16] = target: Serine/threonine-protein kinase B-raf (Homo sapiens) (UniProt P15056); conditions: at 0.1 µM
# Sequence of Serine/threonine-protein kinase B-raf (Homo sapiens) (P15056 whole entry): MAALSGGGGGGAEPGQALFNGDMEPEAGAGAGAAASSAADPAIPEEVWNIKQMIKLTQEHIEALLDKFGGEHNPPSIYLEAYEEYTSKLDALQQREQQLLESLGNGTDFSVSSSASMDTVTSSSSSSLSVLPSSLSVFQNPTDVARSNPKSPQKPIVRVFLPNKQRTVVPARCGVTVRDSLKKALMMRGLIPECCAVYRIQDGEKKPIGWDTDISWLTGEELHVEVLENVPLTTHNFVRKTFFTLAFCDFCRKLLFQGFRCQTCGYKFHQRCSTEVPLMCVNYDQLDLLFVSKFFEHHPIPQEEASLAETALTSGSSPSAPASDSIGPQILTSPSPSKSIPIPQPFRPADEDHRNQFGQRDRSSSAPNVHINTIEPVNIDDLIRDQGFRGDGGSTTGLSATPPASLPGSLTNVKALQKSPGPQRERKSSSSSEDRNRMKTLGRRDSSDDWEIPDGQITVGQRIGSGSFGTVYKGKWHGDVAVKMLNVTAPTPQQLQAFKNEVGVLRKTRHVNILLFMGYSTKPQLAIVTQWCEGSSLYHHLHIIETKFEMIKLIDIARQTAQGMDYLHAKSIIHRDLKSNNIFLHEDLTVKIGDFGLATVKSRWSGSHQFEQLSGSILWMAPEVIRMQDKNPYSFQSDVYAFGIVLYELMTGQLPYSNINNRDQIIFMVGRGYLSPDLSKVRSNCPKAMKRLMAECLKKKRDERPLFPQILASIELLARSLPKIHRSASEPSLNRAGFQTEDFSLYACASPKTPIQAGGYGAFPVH
# [17] = target: Serine/threonine-protein kinase B-raf (Homo sapiens) (UniProt P15056); conditions: at 1 µM
# [18] = test system: Serine/threonine-protein kinase B-raf (Homo sapiens), P15056 [V600E]; conditions: at 0.1 µM
# Sequence of Serine/threonine-protein kinase B-raf (Homo sapiens), P15056 [V600E] (P15056 whole entry V600E): as the sequence (P15056 whole entry) above, with V600E counted along it
# [19] = test system: Serine/threonine-protein kinase B-raf (Homo sapiens), P15056 [V600E]; conditions: at 1 µM
# [20] = target: RAF proto-oncogene serine/threonine-protein kinase (Homo sapiens) (UniProt P04049); conditions: at 0.1 µM;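 further: values are mean CRAF kinase inhibition from profiling of the GSK Published Kinase Inhibitor Set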
# Sequence of RAF proto-oncogene serine/threonine-protein kinase (Homo sapiens) (P04049 whole entry): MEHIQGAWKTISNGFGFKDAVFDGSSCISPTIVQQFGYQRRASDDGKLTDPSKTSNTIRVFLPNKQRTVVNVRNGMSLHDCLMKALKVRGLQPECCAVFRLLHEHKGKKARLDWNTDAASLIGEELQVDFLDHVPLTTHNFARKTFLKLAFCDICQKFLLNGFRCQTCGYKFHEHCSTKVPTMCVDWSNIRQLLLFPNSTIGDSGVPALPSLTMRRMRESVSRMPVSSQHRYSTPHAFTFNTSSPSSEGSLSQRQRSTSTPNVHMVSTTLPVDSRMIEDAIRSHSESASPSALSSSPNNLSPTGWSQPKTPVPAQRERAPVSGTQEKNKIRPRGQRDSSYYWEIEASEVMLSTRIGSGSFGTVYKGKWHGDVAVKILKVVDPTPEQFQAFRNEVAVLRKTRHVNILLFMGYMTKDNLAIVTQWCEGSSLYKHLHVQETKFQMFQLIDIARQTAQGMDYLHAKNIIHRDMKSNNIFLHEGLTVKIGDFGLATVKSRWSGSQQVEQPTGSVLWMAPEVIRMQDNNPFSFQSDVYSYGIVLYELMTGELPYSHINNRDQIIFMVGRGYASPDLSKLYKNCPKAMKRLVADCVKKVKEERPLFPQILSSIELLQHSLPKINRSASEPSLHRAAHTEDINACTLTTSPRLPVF
# Sequence of Tyrosine-protein kinase Fgr (Homo sapiens) (P09769 2-529 limits assumed): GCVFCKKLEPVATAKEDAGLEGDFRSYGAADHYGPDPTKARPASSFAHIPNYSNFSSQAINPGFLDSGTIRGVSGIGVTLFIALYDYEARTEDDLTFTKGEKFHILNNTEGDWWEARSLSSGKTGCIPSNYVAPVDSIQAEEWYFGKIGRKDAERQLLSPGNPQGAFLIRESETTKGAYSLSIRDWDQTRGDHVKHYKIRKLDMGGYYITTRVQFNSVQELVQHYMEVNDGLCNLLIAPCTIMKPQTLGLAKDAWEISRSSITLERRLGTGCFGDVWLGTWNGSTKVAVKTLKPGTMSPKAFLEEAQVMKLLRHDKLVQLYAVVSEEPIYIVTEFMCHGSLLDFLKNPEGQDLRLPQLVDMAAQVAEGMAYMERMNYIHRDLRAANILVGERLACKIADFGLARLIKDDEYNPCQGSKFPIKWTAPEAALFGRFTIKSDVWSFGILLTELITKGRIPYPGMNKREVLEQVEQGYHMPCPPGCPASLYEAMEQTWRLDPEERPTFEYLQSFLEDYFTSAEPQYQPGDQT
# Sequence of Fibroblast growth factor receptor 4 (Homo sapiens) (P22455 22-802 limits assumed): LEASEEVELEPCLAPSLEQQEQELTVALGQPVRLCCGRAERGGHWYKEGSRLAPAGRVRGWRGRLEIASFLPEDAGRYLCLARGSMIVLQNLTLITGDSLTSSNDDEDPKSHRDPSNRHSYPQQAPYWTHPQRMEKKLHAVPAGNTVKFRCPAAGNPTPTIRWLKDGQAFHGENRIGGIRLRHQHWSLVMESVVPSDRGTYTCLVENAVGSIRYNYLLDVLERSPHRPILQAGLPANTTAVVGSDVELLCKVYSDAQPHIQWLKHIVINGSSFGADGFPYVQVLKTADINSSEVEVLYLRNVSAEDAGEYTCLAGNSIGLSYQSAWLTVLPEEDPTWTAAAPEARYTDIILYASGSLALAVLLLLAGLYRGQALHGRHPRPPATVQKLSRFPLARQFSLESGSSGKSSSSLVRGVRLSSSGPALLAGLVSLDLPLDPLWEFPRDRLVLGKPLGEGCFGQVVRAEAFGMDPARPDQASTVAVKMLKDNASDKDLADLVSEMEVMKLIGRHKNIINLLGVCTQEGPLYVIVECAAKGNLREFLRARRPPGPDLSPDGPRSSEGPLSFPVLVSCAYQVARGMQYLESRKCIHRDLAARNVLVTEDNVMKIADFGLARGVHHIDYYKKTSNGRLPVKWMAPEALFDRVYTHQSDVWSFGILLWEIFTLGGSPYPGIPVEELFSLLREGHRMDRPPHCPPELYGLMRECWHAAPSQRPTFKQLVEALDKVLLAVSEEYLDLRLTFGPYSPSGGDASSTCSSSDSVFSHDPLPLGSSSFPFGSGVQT
Compound,inhibition [1] [%],inhibition [2] [%],inhibition [3] [%],inhibition [4] [%],inhibition [5] [%],inhibition [6] [%],inhibition [7] [%],inhibition [8] [%],inhibition [9] [%],inhibition [10] [%],inhibition [11] [%],inhibition [12] [%],inhibition [13] [%],inhibition [14] [%],inhibition [15] [%],inhibition [16] [%],inhibition [17] [%],inhibition [18] [%],inhibition [19] [%],inhibition [20] [%]
COc1cccc(-n2cnc3c(N/N=C/c4ccncc4)ncnc32)c1,-3.96,6.79,19,-1.12,1.4,0.88,6.95,7.7,3.46,1.07,4.59,7.55,36.4,-2.42,-3.33,-0.31,-1.09,-0.89,-0.68,-3.41
CCS(=O)(=O)c1ccc(OC)c(Nc2ncc(-c3ccccc3Cl)o2)c1,4.03,3.37,17,3.73,13.8,2.1,21.1,7.14,-1.06,5.33,42.6,8.95,39.3,2.78,-0.17,0.55,0.2,0.25,0.86,0.78
O=C(Nc1n[nH]c2cc(-c3ccccc3)ccc12)C1CC1,0.83,1.51,12.8,3.64,2.3,0.48,2.82,-3.75,-4.78,3.71,16.1,1.86,5.44,4.16,1.7,7.16,6.29,6.47,6.53,-0.71
O=C(Nc1n[nH]c2cc(-c3cc(F)ccc3F)ccc12)C1CC1,0.78,3.33,7.71,0.6,1.91,1.12,4.67,-5.43,-2.35,3.8,11.7,2.25,8.92,0.04,-0.4,5.1,7.61,5.62,6.3,-1.79
O=C1Nc2ccccc2/C1=C/Nc1ccc(-n2cncn2)cc1,2.81,4.93,12.8,4.03,24.1,12.5,53.7,16.4,12.3,3.19,10.2,3.29,15.7,4.53,7.33,6.1,6.87,7.05,6.86,15.1
COc1ccc2cc(-c3c(-c4ccncc4)nc(-c4ccc([S+](C)[O-])cc4C)n3C)ccc2c1 (stereo not drawn),2.85,0.53,4.65,0.86,5.84,-0.09,-1,0.23,0.94,0.37,2.2,3.84,21.3,-0.83,-0.09,0.29,-0.78,-0.1,-0.41,-0.64
COc1ccc(C2=C(N3CCc4ccccc43)C(=O)NC2=O)cc1,1.06,5.11,3.99,1.27,2.89,3.27,2.59,5.76,-5.5,4.63,3.41,4.87,5.12,3.72,-0.45,5.73,7.39,6.3,4.71,-3.24
Cc1ccc(NC(=O)c2ccoc2)cc1-c1ccc(C(=O)NCC2CC2)cc1,1.63,2.23,3.07,1.47,8.07,0.8,0.9,-5.38,-0.16,0.97,3.21,3.34,1.5,-0.49,1.63,3.14,2.28,2.97,1.81,0.61
CCc1nccc2c1nc(-c1nonc1N)n2CC,1.32,-0.77,3.85,-0.82,1.6,-0.04,0.33,-2.37,-2.82,-0.74,-0.82,0.39,1.95,1.4,0.96,-0.39,1.49,0.46,1.01,-4.45
Clc1ccc(CNc2nccc(-c3cnn4ncccc34)n2)cc1,1.27,3.59,4,-1.24,6.44,1.16,1.79,2.77,1.83,1.5,2.27,-0.37,-1.15,–,-0.35,0.05,3.64,0.12,2.83,1.36
COc1cccc(/C=N/Nc2ncnc3c2cnn3-c2cccc(OC)c2)c1,0.32,1.37,8.08,3.79,0.71,0.18,4.83,-0.05,-1.11,3.49,4.49,2.39,8.43,1.23,2.81,4.82,6.54,4.25,4.68,1.07
CCN(CC)Cc1ccc(Nc2nccc(-c3cnn4ncccc34)n2)cc1,-3.39,2.7,11.3,3.62,16.2,7.95,47.7,-3.04,11.6,4.07,18.2,4.42,22.5,-3.68,-4.19,7.03,17.7,4.68,14,0.49
Cc1nnc(-c2ccc(C)c(-c3ccc(C(=O)NCc4ccc(Cl)cc4)cc3)c2)o1,-3.75,4.76,1.82,2.48,2.52,2.13,0.77,2.22,-3.78,2.85,3.57,2.58,5.29,–,-3.27,5.55,4.07,6.27,3.85,8.41
